Measurements published in PubChem BioAssay (NCI).
Values joined by “and” are separate entries in the source; they are usually repeats but may differ in a detail not shown here. Identical values can stand only once. This is part of a sample that, as a whole, favours compounds with a hit. Of some 83,000 tested, about 20% had one in any assay.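 Compound tested at a single concentration for 48 hours in 96-well plates; a percent growth value below 10 was scored as active.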 Active and inactive are the calls of the source.

How the values were obtained:
Test in all cases: NCI-60 one-dose screen, 48 h (100 = growth as untreated, 0 = no growth, -100 = all killed)
Details in all cases: 10 µM unless noted
DU-145 prostate = system: DU-145 prostate
K-562 leukemia = system: K-562 leukemia
MALME-3M melanoma = system: MALME-3M melanoma
MDA-MB-231 breast = system: MDA-MB-231 breast
RXF 393 renal = system: RXF 393 renal
SF-268 CNS = system: SF-268 CNS
SF-295 CNS = system: SF-295 CNS
SF-539 CNS = system: SF-539 CNS
UACC-257 melanoma = system: UACC-257 melanoma
M14 melanoma = system: M14 melanoma
HCT-15 colon = system: HCT-15 colon
HT29 colon = system: HT29 colon
SNB-75 CNS = system: SNB-75 CNS
SNB-19 CNS = system: SNB-19 CNS
U251 CNS = system: U251 CNS
PC-3 prostate = system: PC-3 prostate
SK-MEL-5 melanoma = system: SK-MEL-5 melanoma
UACC-62 melanoma = system: UACC-62 melanoma
LOX IMVI melanoma = system: LOX IMVI melanoma
SK-MEL-28 melanoma = system: SK-MEL-28 melanoma

| Structure (SMILES) | growth (DU-145 prostate) | growth (K-562 leukemia) | growth (MALME-3M melanoma) | growth (MDA-MB-231 breast) | growth (RXF 393 renal) | growth (SF-268 CNS) | growth (SF-295 CNS) | growth (SF-539 CNS) | growth (UACC-257 melanoma) | growth (M14 melanoma) | growth (HCT-15 colon) | growth (HT29 colon) | growth (SNB-75 CNS) | growth (SNB-19 CNS) | growth (U251 CNS) | growth (PC-3 prostate) | growth (SK-MEL-5 melanoma) | growth (UACC-62 melanoma) | growth (LOX IMVI melanoma) | growth (SK-MEL-28 melanoma) |
| --- | --- | --- | --- | --- | --- | --- | --- | --- | --- | --- | --- | --- | --- | --- | --- | --- | --- | --- | --- | --- |
| CN(C)c1cccc2c(S(=O)(=O)Nc3cccc(-c4csc(NC(=O)CCCCCN5CCN(CCO)CC5)n4)c3)cccc12 | 90.6% (inactive) | 7.77% (active) | 55.9% (inactive) | 84.1% (inactive) | 66.7% (inactive) | 93.5% (inactive) | 60.5% (inactive) | 54.7% (inactive) | 78.3% (inactive) | 73.7% (inactive) | 90.6% (inactive) | 17% (inactive) | 80.1% (inactive) | 87.9% (inactive) | 70.2% (inactive) | 72.3% (inactive) | 79.2% (inactive) | 94.1% (inactive) | 12.9% (inactive) | -7.14% (active) |
| COc1ccc(N2CCN(C3=C(Cl)C(=O)c4ncccc4C3=O)CC2)cc1 | 5.58% (active) | 6.59% (active) | 23.7% (inactive) | 62.5% (inactive) | 15.2% (inactive) | 86% (inactive) | 108% (inactive) | 89.6% (inactive) | 24.6% (inactive) | 45.6% (inactive) | 17.1% (inactive) | 87.3% (inactive) | 85.2% (inactive) | 94.7% (inactive) | 90.9% (inactive) | 68.1% (inactive) | 95% (inactive) | 69.3% (inactive) | 21% (inactive) | 78.3% (inactive) |
| COc1ccc(-c2cnc(NC(=O)CCCCCCNC(=O)C(O)(O)C(F)(F)F)s2)cc1 | -8.16% (active) | 14.4% (inactive) | 11% (inactive) | 17% (inactive) | -48% (active) | 2% (active) | -44.2% (active) | 12% (inactive) | 18.3% (inactive) | 14.4% (inactive) | 4.2% (active) | 0.86% (active) | 36.8% (inactive) | 17.5% (inactive) | -46.4% (active) | 17.8% (inactive) | -62.2% (active) | -31.8% (active) | -89.5% (active) | 8.09% (active) |
| O=C1c2ccccc2C23C(=C(c4cncnc4)c4ccccc42)CCCN13 (stereo not given) | 101% (inactive) | 102% (inactive) | 94.7% (inactive) | 101% (inactive) | 104% (inactive) | 91.6% (inactive) | 95.9% (inactive) | 102% (inactive) | 108% (inactive) | 98.6% (inactive) | 104% (inactive) | 101% (inactive) | 85.3% (inactive) | 93.4% (inactive) | 102% (inactive) | 88.8% (inactive) | 98.7% (inactive) | 88.2% (inactive) | 76.1% (inactive) | 101% (inactive) |
| CCCCCCCCCC(=O)NC(C)(C)C(=O)N1CCC[C@H]1C(=O)N[C@@H](CC(C)C)C(=O)N[C@@](C)(CC)C(=O)N[C@@H](CCC(N)=O)C(=O)N[C@H](CCC(N)=O)C(=O)NC(C)(C)C(=O)NC(C)(C)C(=O)N[C@@H](CCC(N)=O)C(=O)N[C@H](CC(C)C)C(=O)N[C@H](CO)CC(C)C | -97.6% (active) and -52.1% (active) | -81.3% (active) and 23% (inactive) | -91.4% (active) and -84.4% (active) | -92.8% (active) and -95.8% (active) | -92.3% (active) and -46.4% (active) | -68.6% (active) and -46.2% (active) | -92.1% (active) and -84.6% (active) | -97.7% (active) and -99% (active) | -95% (active) and -74% (active) | -77.5% (active) and -65.7% (active) | -79.6% (active) and 23.1% (inactive) | -51.5% (active) and -46.3% (active) | -66.3% (active) and -94% (active) | -96.3% (active) and -99% (active) | -92% (active) and -81.5% (active) | -94.1% (active) and -55.4% (active) | -96.7% (active) and -93.7% (active) | -96.7% (active) and -91.7% (active) | -91.5% (active) and -88.4% (active) | -97.9% (active) and -99.9% (active) |
| O=C1CSC(c2cn(-c3ccccc3)nc2-c2ccc(Cl)cc2)N1c1ccccc1 (stereo not given) | 115% (inactive) | 109% (inactive) | 115% (inactive) | 107% (inactive) | 126% (inactive) | 109% (inactive) | 99.5% (inactive) | 99% (inactive) | 102% (inactive) | 99.3% (inactive) | 101% (inactive) | 106% (inactive) | 99.9% (inactive) | 112% (inactive) | 106% (inactive) | 99.7% (inactive) | 99.4% (inactive) | 99% (inactive) | 100% (inactive) | 118% (inactive) |
| CC(=O)OC[C@]12CC[C@@H](C(=O)/C=C/c3cccnc3)[C@@H]1[C@H]1CC[C@@H]3[C@@]4(C)CC[C@H](OC(C)=O)C(C)(C)[C@@H]4CC[C@@]3(C)[C@]1(C)CC2 | 45.7% (inactive) | 13.1% (inactive) | -66.3% (active) | -40.5% (active) | -71.6% (active) | 42.2% (inactive) | 29.7% (inactive) | -52.7% (active) | -4.75% (active) | 12.2% (inactive) | -53% (active) | 6.53% (active) | 54.3% (inactive) | 46.6% (inactive) | 23.4% (inactive) | 19.9% (inactive) | -96.2% (active) | -4.76% (active) | -84% (active) | -56.4% (active) |
| COc1cc(/C=C2/C(=O)Nc3ccc(Cl)cc32)ccc1OCc1ccc(Cl)cc1 | 89.5% (inactive) | 88.6% (inactive) | 82.3% (inactive) | 86.9% (inactive) | 93.4% (inactive) | 90.2% (inactive) | 97.7% (inactive) | 92.2% (inactive) | 102% (inactive) | 96.4% (inactive) | 86.5% (inactive) | 94.1% (inactive) | 77.7% (inactive) | 91.3% (inactive) | 50.7% (inactive) | 84.2% (inactive) | 89.2% (inactive) | 70.2% (inactive) | 68.3% (inactive) | 103% (inactive) |
| NS(=O)(=O)c1ccc(Nc2nc(N/N=C/C=C/c3ccccc3)nc(Nc3ccccc3)n2)cc1 | 42.5% (inactive) | 27.1% (inactive) | 50.7% (inactive) | 47.9% (inactive) | -8.45% (active) | 46% (inactive) | 44.5% (inactive) | 39.4% (inactive) | 79.2% (inactive) | 40.3% (inactive) | 45% (inactive) | 34.6% (inactive) | 43% (inactive) | 48.4% (inactive) | 51.1% (inactive) | 47.5% (inactive) | 40.3% (inactive) | 66.4% (inactive) | 27.3% (inactive) | 60.3% (inactive) |
| C#Cc1cc(OC)c(C(=O)Nc2ccc(F)cc2C(=O)Nc2cccc(S(=O)(=O)C(F)(F)F)c2)cn1 | 46.8% (inactive) | 5.65% (active) | -33.4% (active) | -24.4% (active) | -1.43% (active) | -38.1% (active) | -83.2% (active) | -87.1% (active) | 55.7% (inactive) | 16.7% (inactive) | -8.48% (active) | -30.3% (active) | -80.4% (active) | 17.6% (inactive) | 0.45% (active) | 4.89% (active) | -49% (active) | 18.8% (inactive) | -82.1% (active) | 50% (inactive) |
| CC(C)(C)Nc1nc2c(OCCc3ccccc3)cccn2c1-c1ccc([N+](=O)[O-])cc1 | 86.2% (inactive) | 39.7% (inactive) | 83.6% (inactive) | 80.9% (inactive) | 63.5% (inactive) | 71.2% (inactive) | 43.8% (inactive) | 76.5% (inactive) | 88.7% (inactive) | 60.5% (inactive) | 15.8% (inactive) | 52.3% (inactive) | 88.1% (inactive) | 78.4% (inactive) | 62.6% (inactive) | 49.1% (inactive) | 74.8% (inactive) | 57.5% (inactive) | 54.7% (inactive) | 76.2% (inactive) |
| C=CCSC1=NC2C(N(CC)C(=O)N2CC)N1/N=C/C=C/c1ccccc1OC (stereo not given) | 92.2% (inactive) | 28% (inactive) | 72.2% (inactive) | 82.5% (inactive) | 79.3% (inactive) | 89.2% (inactive) | 58.5% (inactive) | 78.1% (inactive) | 83% (inactive) | 72.6% (inactive) | 50.8% (inactive) | 70.3% (inactive) | 70.7% (inactive) | 79.9% (inactive) | 74.2% (inactive) | 62.4% (inactive) | 65.5% (inactive) | 54.6% (inactive) | 68.9% (inactive) | 84.3% (inactive) |
| CC(Nc1ncnc2ccc(-c3cnc(N)nc3)cc12)c1ccccc1 (stereo not given) | 25.1% (inactive) | 44.5% (inactive) | 28.9% (inactive) | 25.4% (inactive) | -2.14% (active) | 40.9% (inactive) | 29.6% (inactive) | 23.4% (inactive) | 77.2% (inactive) | 48.3% (inactive) | 22.4% (inactive) | 43.1% (inactive) | 31.1% (inactive) | 40% (inactive) | 47% (inactive) | 29.7% (inactive) | 26.4% (inactive) | 28.5% (inactive) | 23.8% (inactive) | 50.2% (inactive) |
| O=C(CSc1nc2ccccc2c(=O)n1CCc1ccccc1)Nc1ccc(S(=O)(=O)Nc2ccc(Cl)nn2)cc1 | 105% (inactive) | 87.2% (inactive) | 96.5% (inactive) | 94.7% (inactive) | 86.5% (inactive) | 96.7% (inactive) | 95.3% (inactive) | 92.3% (inactive) | 99.3% (inactive) | 96.2% (inactive) | 92.4% (inactive) | 117% (inactive) | 78.7% (inactive) | 92.2% (inactive) | 92.9% (inactive) | 89.3% (inactive) | 98.6% (inactive) | 84.6% (inactive) | 96.1% (inactive) | 108% (inactive) |
